MRP resist rev – reverses drug resistance mediated by MRP. H69AR cells + 2 uM doxorubicin, CellTiter-Glo, 72 h. differential viability (reversal), % at 10 µM. hit rate 0.04% among 85,000. AID 602;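 active = viability drop by adding the cancer drug above about 55%, with treated viability meeting a 40% cutoff, limit read from the data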;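 note: larger differential means the compound sensitizes cells more to doxorubicin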
MRP-1 activ – activators of MRP-1; H69AR cells + doxorubicin, viability rescue, CellTiter-Glo; hit rate 0.61% among 140,000; viability increase, % at 10 µM;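 active = viability gain under doxorubicin at or above a set limit, the compound median plus 3 SD, cut at about 4.7% in these data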;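 note: MRP-1 overexpressing cells given doxorubicin 25 µM after compound pretreatment; 18-22 h compound pretreatment then 72 h with doxorubicin before readout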
Mac1 fbg enh – increases human CD11b/CD18 adhesion to fibrinogen. P05107+P11215. activation, % at 10 µM. hit rate 0.07% among 93,000. K562 CD11b/CD18 adhesion to fibrinogen, ATPlite luminescence;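 active = 10 µM primary screen giving 50% or more activity, confirmed by 40% or more on retest at that dose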
Pyk2 oligo antag – Pyk2 (human) oligomerization antagonism; Q14289; Q293 cells, Pyk2 FERM NanoBiT luminescence; hits give low values; z-score (the deposit names both 25 µM and 10 µM); hit rate 0.83% among 99,000; AID 1347419;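 active = Z-score of -3 or lower, scaled per plate to the spread of control and sample wells; inactive = z-score above -3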;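 note: negative z-score means lost luminescence so less FERM oligomerization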
Mac1 fbg inh – blocks human CD11b/CD18 adhesion to fibrinogen; P05107+P11215; hit rate 0.54% among 93,000; inhibition, % at 10 µM; AID 1497; K562 CD11b/CD18 adhesion to fibrinogen, ATPlite luminescence; Mn2+ added to activate the integrin;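 active = primary inhibition of 50% or more at 10 µM, then 40% or more on retest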
Cav32 inh – human Cav3.2 channel inhibition, primary screen | hit rate 4% among 100,000 | B-score at 10 µM | Cav3.2-expressing cells, Fluo-4 calcium fluorescence FDSS; hits give low values;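 active = single-dose well whose peak fluorescence ratio is a statistical outlier from its plate by either plate-standardised score or position-corrected B-score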
Hits are given with their value; n = inactive; x = no result shown. In the library only some 4.1% were active in any assay of this set; here they are far more common.

SMILES | MRP resist rev | MRP-1 activ | Mac1 fbg enh | Pyk2 oligo antag | Mac1 fbg inh | Cav32 inh
Cc1ccccc1OCC(=O)N(Cc1nc(-c2ccccc2)no1)C(C)C | n | n | n | n | n | -4.28
O=C(CCSc1nc(-c2ccco2)cc(C(F)(F)F)n1)N1CCCc2ccccc21 | n | n | n | n | n | -3.6
O=C(Nc1ccccc1C(=O)NC(Cc1ccccc1)C(=O)NC1CCCCCC1)c1ccccc1 (stereo unspecified) | x | n | x | n | x | -5.33
CC(C)(C)OC(=O)N[C@@H](Cc1ccccc1)C(=O)N1CCC(C(=O)O)CC1 | n | n | x | n | x | n
S=C(NCCSCc1ccc(Cl)cc1)Nc1ccccc1 | x | n | n | n | n | x
O=C(Nc1ccccc1)c1ccc(N2CCN(c3ccccc3)CC2)c(S(=O)(=O)N2CCOCC2)c1 | n | n | n | n | n | -6
COc1ccc(OC)c(C2/C(=C(\O)c3ccc(OC)c(Cl)c3)C(=O)C(=O)N2CCN(C)C)c1 (stereo unspecified) | n | n | n | n | n | n
CC1(C(=O)NCCCNc2ncc(C(F)(F)F)cc2Cl)C=CCN1C(=O)c1ccccc1 (stereo unspecified) | x | n | x | x | x | n
O=C(CCn1nc(-c2ccccc2)c2ccccc2c1=O)N1CCN(c2ccccc2)CC1 | n | n | n | n | n | -5.3
CC(C)CC(=O)Nc1nc(=S)ss1 | n | n | n | n | 75 | -5.6
O=C(NCc1ccccc1)/C(NC(=O)c1ccccc1)=C(/Sc1ccccn1)c1ccccc1 | n | n | x | -4.1 | x | n
COc1ccccc1NC(C)=O | n | n | n | n | n | n
CCOc1ccc(C(=O)Nc2c3c(nn2C(C)(C)C)CSC3)cc1OCC | n | n | n | n | n | -3.3
CN1CCC(N(C)C(=S)NC(=O)C23CC4CC(CC(C4)C2)C3)CC1 | x | n | n | x | n | x
Cc1ccc(N(Cc2ccc([N+](=O)[O-])cc2)C(=O)c2ccco2)cc1 | x | n | x | n | x | -6.71
Cc1ccc(C)c(OCCn2c(=O)c3c(ncn3C3CCCC3)n(Cc3ccccc3)c2=O)c1 | x | n | x | x | x | x
CCCSc1nnc(NC(=O)c2sc3nc(-c4cccs4)ccc3c2N)s1 | x | n | n | n | n | -9.9
Cn1c[n+](C)cc1/C=N/O | n | n | x | n | x | n
CCc1ccc(S(=O)(=O)NCc2csc(-c3ccccc3)n2)s1 | n | n | n | n | n | -3.2
COc1cccc(C(=O)Nn2c(C)nnc2-n2nc(C)cc2C)c1 | n | n | x | n | x | n
Cc1cnc(Nc2nc3ccccc3o2)nc1C(=O)Nc1cccc(C(F)(F)F)c1 | n | n | n | n | n | -6.14
CC(=O)Nc1c(C(=O)NCc2ccccc2)nnn1Cc1ccccc1 | n | n | n | n | n | n
COC(=O)\C(C(C)=O)=C(/C=C/C=C/C=C/N(C)C)N(C)C | n | n | x | n | x | -7
O=C(COC(=O)/C=C/c1ccccc1Cl)NCCc1ccc(Cl)cc1Cl | x | n | n | x | n | x
COC(=O)C1=C(C)N=C2SC(C)C(=O)N2C1c1ccc(C(=O)OC)cc1 (stereo unspecified) | n | n | n | n | n | -4.6
SMILES | MRP resist rev | MRP-1 activ | Mac1 fbg enh | Pyk2 oligo antag | Mac1 fbg inh | Cav32 inh
CC(C)N1CC=C2C(C#N)=C(N)C(C#N)(C#N)[C@H](c3ccoc3)[C@H]2C1 | x | n | n | x | n | -4.6
CSc1nsc(SC)c1C(=O)N1CCN(S(=O)(=O)c2ccc(C)cc2)C1C (stereo unspecified) | n | n | n | n | n | n
CCOc1ccc(N(CC(=O)N2CCc3ccccc32)S(=O)(=O)c2c(C)noc2C)cc1 | n | n | n | x | n | n
CCCn1cc(SCC(=O)Nc2ccc3c(c2)OCO3)c2ccccc21 | n | n | n | x | n | -4.55
Cc1ccc(N=Nc2[nH]c3ccccc3c2O)cc1 | x | n | x | x | x | x
O=C(c1ccco1)N1CCN(C(c2ccc(F)cc2)c2nnnn2CC2CCCO2)CC1 (stereo unspecified) | n | n | n | n | n | n
COc1cc(NC(=O)c2cc3c(Cl)nc4ccccc4c3s2)cc(OC)c1OC | x | n | x | x | x | x
O=C(NC(Cc1ccccc1)C(=O)O)/C(=C\c1ccco1)NC(=O)c1ccccc1 (stereo unspecified) | x | n | x | x | x | x
COC(=O)c1ccc(N2CCC(c3cc(-c4ccc(OC)cc4)n[nH]3)CC2)c([N+](=O)[O-])c1 | x | n | x | n | x | n
CCCCCCC(=O)Nc1ccc(C(=O)N/N=C/c2cccnc2)cc1 | x | 9.9 | x | n | x | n
S=C(NCCC(c1ccccc1)c1ccccc1)Nc1ccccc1Cl | x | n | x | n | x | n
COc1cccc(CNCCc2c[nH]c3ccccc23)c1OCc1ccccc1 | x | n | n | x | 59.6 | x
Cc1ccc(C)c(/C(O)=C2\C(=O)C(=O)N(CCCn3ccnc3)C2c2ccncc2)c1 (stereo unspecified) | n | 7.3 | x | n | x | n
O=c1sc(N2CCN(c3ccc(F)cc3)CC2)nc2ccsc12 | n | n | n | x | n | n
Cc1cc(C)cc(N(CC(=O)N2CCc3ccccc32)S(=O)(=O)c2c(C)noc2C)c1 | n | n | n | x | n | -5.46
CC(=O)Nc1ccc(NC(=O)CSc2nc3ccccc3o2)cc1 | x | n | x | n | x | x
COc1cc([N+](=O)[O-])ccc1NC(=O)CCCOc1cccc(C)c1 | x | n | n | n | n | -3.4
Cc1ccccc1NC(=S)NC(NC(=O)C(C)(C)C)C(Cl)(Cl)Cl (stereo unspecified) | x | n | n | n | n | n
COc1ccc(-c2cc(C(=O)Nc3sc4c(c3C#N)CCCC4)c3ccccc3n2)cc1 | x | 6.0 | x | x | x | x
CCCOc1cc(C)c(S(=O)(=O)n2ccc(C)n2)cc1C | n | n | n | n | n | -3.8
Cc1ccc(S(=O)(=O)NC(C(=O)Oc2ccc3c(C(F)(F)F)cc(=O)oc3c2)c2ccccc2)cc1 (stereo unspecified) | x | n | n | x | 57 | x
O=C(CSc1ncn[nH]1)N1N=C2/C(=C/c3ccco3)CCCC2C1c1ccco1 (stereo unspecified) | n | 8.4 | n | n | n | -4.12
COCC(=O)Nc1nnc(COc2ccc(Cl)cc2)s1 | n | 5.4 | x | n | x | n
C=CCN(CC=C)C(=S)NC(=O)c1ccc(-c2ccccc2)cc1 | x | n | n | n | n | -4.4
Cc1nnc(NC(=O)c2sc3ccccc3c2Cl)s1 | n | n | n | n | 69.9 | n
SMILES | MRP resist rev | MRP-1 activ | Mac1 fbg enh | Pyk2 oligo antag | Mac1 fbg inh | Cav32 inh
Cc1cc(-c2nnco2)c(C)n1-c1ccc(F)cc1 | n | n | n | n | n | n
O=C1CCc2cc(S(=O)(=O)NC(Cc3ccccc3)C(=O)NC3CCCCC3)ccc2N1 (stereo unspecified) | n | n | n | x | n | x
COc1ccc(Br)cc1C(=O)Nc1ccccc1-c1ccccc1 | x | n | n | -3.6 | n | n
CCOC(=O)Cn1c(=O)n(Cc2ccco2)c(=O)c2ccc(C(=O)NCCc3ccccc3)cc21 | n | n | n | n | n | -4.57
CCOc1ccc(CN(C)CC(=O)NNC(=O)c2ccc(Cl)cc2)cc1OC | x | n | n | x | n | x
CC(C)C1Cc2c(sc3c2c(=O)n(Cc2ccccc2)c2nncn32)CO1 (stereo unspecified) | n | n | n | n | n | n

Compound activity: PubChem, several laboratories
